From ChEMBL document CHEMBL5606460, “ASAP - DENV-2 NS2B-NS3 protease fluorescence single point” (2024)
Screen size: about 2,000 compounds; about 110 (5.5%) showed an effect of 50% or more. This excerpt belongs to a sample that is enriched for strong results.

Target: Genome polyprotein (dengue virus type 2) (UniProt P29990)
[1] = Thailand/16681/1984, Concentration 25.0 uM, Number of replicates 1.0

Structure (SMILES): O=Cc1ccc(N2CCC(C(=O)NCc3cccc([N+](=O)[O-])c3)CC2)cc1
- inhibition [1]: 11%

Structure (SMILES): NC(=O)c1ccc(Cl)c(NC(=O)C2CCN(c3ccc(C=O)cc3)CC2)c1
- inhibition [1]: 13.8%

Structure (SMILES): Cc1cc(CO)c2cccc(Cc3cccc(NC(=O)Cc4cccc(CN)c4)c3)c2n1
- inhibition (Thailand/16681/1984, Concentration 49.95 uM, Number of replicates 2.0, Standard deviation 1.5571170041089204 %): 9.22%
- inhibition (Thailand/16681/1984, Concentration 99.9 uM, Number of replicates 2.0, Standard deviation 3.140543082582705 %): 20.8%

Structure (SMILES): C[C@@H](NC(=O)OCc1ccccc1)C(=O)Nc1cccc(CN)c1
- inhibition (Thailand/16681/1984, Concentration 49.5 uM, Number of replicates 2.0, Standard deviation 1.8366578313187596 %): -7.57%
- inhibition (Thailand/16681/1984, Concentration 198.0 uM, Number of replicates 2.0, Standard deviation 1.0835833369227144 %): -9.56%

Structure (SMILES): NCc1cccc(NC(=O)[C@@H](NC(=O)OCc2ccccc2)C2CCCCC2)c1
- inhibition (Thailand/16681/1984, Concentration 49.5 uM, Number of replicates 2.0, Standard deviation 3.75421470496627 %): -3.1%
- inhibition (Thailand/16681/1984, Concentration 99.01 uM, Number of replicates 2.0, Standard deviation 3.4431804249233626 %): -1.76%
- inhibition (Thailand/16681/1984, Concentration 198.0 uM, Number of replicates 2.0, Standard deviation 6.458747607105988 %): 79.9%

Structure (SMILES): CC(C)(C)[C@@H](NC(=O)OCc1ccccc1)C(=O)Nc1cccc(CN)c1
- inhibition (Thailand/16681/1984, Concentration 49.5 uM, Number of replicates 2.0, Standard deviation 1.83793572376561 %): -6.76%
- inhibition (Thailand/16681/1984, Concentration 99.01 uM, Number of replicates 2.0, Standard deviation 1.8206757463634287 %): -7.66%
- inhibition (Thailand/16681/1984, Concentration 198.0 uM, Number of replicates 2.0, Standard deviation 1.2664180516369132 %): -8.05%

Structure (SMILES): CC(C)C[C@@H](NC(=O)OCc1ccccc1)C(=O)Nc1cccc(CN)c1
- inhibition (Thailand/16681/1984, Concentration 49.5 uM, Number of replicates 2.0, Standard deviation 3.1792600205617827 %): -4.42%
- inhibition (Thailand/16681/1984, Concentration 99.01 uM, Number of replicates 2.0, Standard deviation 3.3347078817009965 %): -3.69%
- inhibition (Thailand/16681/1984, Concentration 198.0 uM, Number of replicates 2.0, Standard deviation 3.065424880922284 %): -2.71%

Structure (SMILES): NCc1cccc(NC(=O)[C@@H](NC(=O)OCc2ccccc2)C(C2CCC2)C2CCC2)c1
- inhibition (Thailand/16681/1984, Concentration 49.5 uM, Number of replicates 2.0, Standard deviation 1.0931409988329541 %): 0.575%
- inhibition (Thailand/16681/1984, Concentration 99.01 uM, Number of replicates 2.0, Standard deviation 7.259842534821406 %): 21.9%
- inhibition (Thailand/16681/1984, Concentration 198.0 uM, Number of replicates 2.0, Standard deviation 0.026391345013157583 %): 99.8%

Structure (SMILES): NCc1cccc(NC(=O)[C@@H](CO)NC(=O)OCc2ccccc2)c1
- inhibition (Thailand/16681/1984, Concentration 49.5 uM, Number of replicates 2.0, Standard deviation 0.4735169770341957 %): -3.34%
- inhibition (Thailand/16681/1984, Concentration 99.01 uM, Number of replicates 2.0, Standard deviation 2.1222171442022573 %): -3.24%
- inhibition (Thailand/16681/1984, Concentration 198.0 uM, Number of replicates 2.0, Standard deviation 1.1527028197814282 %): -3.94%

Structure (SMILES): C[C@H](NC(=O)C1CCN(c2ccc(C=O)cc2)CC1)c1ccc(S(C)(=O)=O)cc1
- inhibition [1]: 12.5%

Structure (SMILES): CCN(C(=O)C1CCN(c2ccc(C=O)cc2)CC1)[C@H]1CCOC(C)(C)C1
- inhibition [1]: 13%

Structure (SMILES): NCc1cccc(NC(=O)[C@@H](Cc2cccc(O)c2)NC(=O)OCc2ccccc2)c1
- inhibition (Thailand/16681/1984, Concentration 49.5 uM, Number of replicates 2.0, Standard deviation 2.8573642237031027 %): -3.63%
- inhibition (Thailand/16681/1984, Concentration 99.01 uM, Number of replicates 2.0, Standard deviation 1.9175045904819328 %): -3.65%
- inhibition (Thailand/16681/1984, Concentration 198.0 uM, Number of replicates 2.0, Standard deviation 1.9524208099559948 %): -2.84%

Structure (SMILES): COc1cc(C(=O)N(C)C)nc(N2CCNCC2)n1
- inhibition (Thailand/16681/1984, Concentration 49.5 uM, Number of replicates 2.0, Standard deviation 4.026406870890022 %): -3.23%
- inhibition (Thailand/16681/1984, Concentration 99.01 uM, Number of replicates 2.0, Standard deviation 2.6098419358385048 %): -4.25%
- inhibition (Thailand/16681/1984, Concentration 198.0 uM, Number of replicates 2.0, Standard deviation 2.250930669275132 %): -2.7%

Structure (SMILES): CCCC[C@H](NC(=O)OC(C)(C)C)C(=O)N[C@H](C(=O)NCc1ccc(C(N)=O)cc1)c1ccc(OCc2ccccc2)cc1
- inhibition (Thailand/16681/1984, Concentration 49.5 uM, Number of replicates 2.0, Standard deviation 0.5441055304446053 %): -3.24%
- inhibition (Thailand/16681/1984, Concentration 99.01 uM, Number of replicates 2.0, Standard deviation 1.2410372194636528 %): 12.6%
- inhibition (Thailand/16681/1984, Concentration 198.0 uM, Number of replicates 2.0, Standard deviation 0.08996362825826161 %): 97.6%

Structure (SMILES): CC(C)(C)OC(=O)N[C@H](C(=O)Nc1ccc(CN)cc1)c1ccc(OCc2ccccc2)cc1
- inhibition (Thailand/16681/1984, Concentration 49.5 uM, Number of replicates 2.0, Standard deviation 0.7638001086987946 %): -1.42%
- inhibition (Thailand/16681/1984, Concentration 99.01 uM, Number of replicates 2.0, Standard deviation 0.5692523211680847 %): 0.423%
- inhibition (Thailand/16681/1984, Concentration 198.0 uM, Number of replicates 2.0, Standard deviation 0.3400589812244498 %): 5.26%

Structure (SMILES): CCCC[C@@H](NC(=O)OC(C)(C)C)C(=O)N[C@@H](C(=O)NCc1ccc(CN)cc1)c1ccc(OCc2ccccc2)cc1
- inhibition (Thailand/16681/1984, Concentration 49.5 uM, Number of replicates 2.0, Standard deviation 1.8529777654117539 %): 94%
- inhibition (Thailand/16681/1984, Concentration 99.01 uM, Number of replicates 2.0, Standard deviation 0.005880328304239935 %): 100%
- inhibition (Thailand/16681/1984, Concentration 198.0 uM, Number of replicates 2.0, Standard deviation 0.014706215557209234 %): 99.9%

Structure (SMILES): CC(C)(C)OC(=O)N[C@H](C(=O)Nc1cccc(CN)c1)c1ccc(OCc2ccccc2)cc1
- inhibition (Thailand/16681/1984, Concentration 49.5 uM, Number of replicates 2.0, Standard deviation 1.7551947166429631 %): -1.9%
- inhibition (Thailand/16681/1984, Concentration 99.01 uM, Number of replicates 2.0, Standard deviation 0.05489981052071439 %): 3.23%
- inhibition (Thailand/16681/1984, Concentration 198.0 uM, Number of replicates 2.0, Standard deviation 0.6374768156986698 %): 15%

Structure (SMILES): CC(C)(C)OC(=O)N[C@H](C(=O)Nc1cccc(C(N)=O)c1)c1ccc(OCc2ccccc2)cc1
- inhibition (Thailand/16681/1984, Concentration 49.5 uM, Number of replicates 2.0, Standard deviation 1.188000805409302 %): 2.72%
- inhibition (Thailand/16681/1984, Concentration 99.01 uM, Number of replicates 2.0, Standard deviation 0.11203913598390365 %): 5.59%
- inhibition (Thailand/16681/1984, Concentration 198.0 uM, Number of replicates 2.0, Standard deviation 0.9108004769909699 %): 7.47%

Structure (SMILES): Cc1cnccc1NC(=O)c1ccc2c(c1)COCC2
- inhibition (Thailand/16681/1984, Concentration 49.5 uM, Number of replicates 2.0, Standard deviation 2.5121871293930202 %): -1.99%
- inhibition (Thailand/16681/1984, Concentration 99.01 uM, Number of replicates 2.0, Standard deviation 1.8322256055090813 %): -1.68%
- inhibition (Thailand/16681/1984, Concentration 198.0 uM, Number of replicates 2.0, Standard deviation 3.8354075529759903 %): -1.51%

Structure (SMILES): NCc1cccc(NC(=O)C2(NC(=O)OCc3ccccc3)CC(F)(F)C2)c1
- inhibition (Thailand/16681/1984, Concentration 49.5 uM, Number of replicates 2.0, Standard deviation 2.2677200349668407 %): -2.94%
- inhibition (Thailand/16681/1984, Concentration 99.01 uM, Number of replicates 2.0, Standard deviation 0.8839411333719474 %): -2.06%
- inhibition (Thailand/16681/1984, Concentration 198.0 uM, Number of replicates 2.0, Standard deviation 0.8051076448684426 %): -2.25%

Structure (SMILES): Cc1cc(CO)c2cccc(Cc3ccccc3NC(=O)CN3CCOCC3)c2n1
- inhibition (Thailand/16681/1984, Concentration 49.95 uM, Number of replicates 2.0, Standard deviation 1.5612707024702146 %): -2%
- inhibition (Thailand/16681/1984, Concentration 99.9 uM, Number of replicates 2.0, Standard deviation 0.4618038620708361 %): 3.39%

Structure (SMILES): COc1cc(Cc2cnc(N)c(C(F)F)c2)nc(N2CCNCC2)n1
- inhibition (Thailand/16681/1984, Concentration 49.5 uM, Number of replicates 2.0, Standard deviation 0.44655669171298956 %): 1.19%
- inhibition (Thailand/16681/1984, Concentration 99.01 uM, Number of replicates 2.0, Standard deviation 0.9500169394185984 %): 3.1%
- inhibition (Thailand/16681/1984, Concentration 198.0 uM, Number of replicates 2.0, Standard deviation 0.4205436146652173 %): 6.14%

Structure (SMILES): CCCOc1ccc([C@H](C)NC(=O)C2CCN(c3ccc(C=O)cc3)CC2)cc1
- inhibition [1]: 7.26%

Structure (SMILES): COc1ccc(C[C@H]2c3cc(OC)c(OC)cc3CCN2C(=O)C2CCN(c3ccc(C=O)cc3)CC2)cc1OC
- inhibition [1]: 15.8%

Structure (SMILES): CCn1ccnc(N2CC[C@@H](CO)C2)c1=O
- inhibition (Thailand/16681/1984, Concentration 49.5 uM, Number of replicates 2.0, Standard deviation 0.40547257598729775 %): 8.04%
- inhibition (Thailand/16681/1984, Concentration 99.01 uM, Number of replicates 2.0, Standard deviation 0.38043701079703857 %): 15.5%
- inhibition (Thailand/16681/1984, Concentration 198.0 uM, Number of replicates 2.0, Standard deviation 0.16218916526483432 %): 28.5%
